Among the data in PubChem BioAssay (NCI) are growth values, retold here.

Structures are written as SMILES. The panel holds about 83,000 compounds, 20% with a hit somewhere; the sample as a whole holds those more often.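 Assay: single dose, 48 h. Readout: percent growth (0 = no net growth; negative = cell death). Active: <10.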 Values without a mark were called inactive. Activity calls are given as the source filed them.

The assay relates to MDA-MB-468 breast. The assay can be described thus: NCI-60 one-dose screen, 48 h (100 = growth as untreated, 0 = no growth, -100 = all killed). Particulars: 10 µM unless noted.
On to `COc1ccc(-c2nc3ccccn3c2-c2nc3ccc(Cl)cc3[nH]2)cc1`, for which the growth was 77.7%.

In the case of `O=c1[nH]c([C@@H]2CCCN2)nc2c1oc1ccc(Cl)cc12`, the growth is 33.6%.

Turning to `COC(=O)CNC(=O)[C@@H](OC)[C@@H]1Cc2cc3cc(OC4CC(OC5CC(O)C(O)C(C)O5)C(O)C(C)O4)c(C)c(O)c3c(O)c2C(=O)[C@H]1OC1CC(OC2CC(OC3CC(C)(O)C(O)C(C)O3)C(O)C(C)O2)C(O)C(C)O1` (stereo not given in full), the growth was -22.3% (active).

Consider `Cc1ccc(-c2nc(-c3cn(C)c4ncccc34)cs2)cc1`, for which the growth was -50.2% [100 µM] (active).

In the case of `Clc1ccc(Nc2nnc(COc3ccccc3)c3ccccc23)cc1`, the growth is -16.9% (active).

For the compound `CN(C)CCCn1c(=O)c2ccccc2c2ccccc21`, the growth is 66%.

As for `COc1ccc2c(c1)C(=O)c1c-2c(OCCN(C)C)nc2cc(OC)c(OC)cc12`, the growth is 81.6%.

With `Nc1cccc2cccc(O)c12`, the growth is 82.6%.

As to `CN(C)C1CCC(NC2=CC(=O)C=CC2=O)CC1` (stereo not given), the growth is 105%.

As to `Cc1ccc([C@H]2c3[nH]c4ccccc4c3C[C@H]3C(=O)N(CCCCCCC(=O)NO)CC(=O)N23)s1`, the growth is 37.3%.

In the case of `c1coc(CNc2c3ccccc3nc3ccccc23)c1`, the growth is 29.4%.

For the compound `N#C/C(=C\c1ccc(-c2ccccc2F)o1)c1nc(-c2ccco2)cs1`, the growth was -11% (active).

As to `C=C(C)[C@@H]1CC[C@]2(C)[C@H](CC=C3[C@@H]4[C@H](C)[C@@H](C)CC[C@]4(CO)CC[C@]32C)[C@@]1(C)CCCN`, the growth was -54.7% (active).

As to `Cc1cc[c-]cc1.Fc1c[c-]c(-c2ccccn2)c(F)c1.[Pt+2].c1ccc(P(C[PH+](c2ccccc2)c2ccccc2)c2ccccc2)cc1`, the growth is -2.46% (active).

On to `COc1ccc(/C=C2\COc3ccc(O)cc3C2=O)c(OC)c1`, for which the growth was -1.02% (active).

Turning to `Cc1ccc(-[n+]2c3cc(N)c(C)cc3nc3cc(C)c(Nc4ccccc4)cc32)cc1`, the growth is -86.2% (active).

For `O=S(=O)(Cc1ccc(Cl)cc1Cl)c1ccc(Cl)cc1`, the growth was -29.8% (active).

On to `COc1cc(-c2cc3cc(O)ccc3oc2=O)cc(OC)c1OC`, for which the growth was 106%.

Regarding `Oc1ccc(C(c2ccc(O)cc2)C(Cl)(Cl)Cl)cc1`, the growth was 90%.

`C=C(C)[C@@H]1CC[C@]2(C=O)CC[C@]3(C)[C@H](CC[C@@H]4[C@@]5(C)C/C(=C/c6cccnc6)C(=O)C(C)(C)[C@@H]5CC[C@]43C)[C@@H]12`: the growth is 80.4%.

With `O=C(COc1ccc(/C=C2\Cc3ccc(Cl)cc3C2=O)cc1)Nc1nccs1`, the growth is 98.8%.

Regarding `O=C(Nc1cc(Nc2ncccc2-c2ncnc3nc[nH]c23)ccc1F)c1cc(C(F)(F)F)cc(C(F)(F)F)c1`, the growth is -24.9% (active).

Turning to `Cc1cccc(-c2nc(Nc3ccc4ncsc4c3)c3ccccc3n2)n1`, the growth is 72.3%.

In the case of `OC(CSc1ccccc1)CN1CCN(c2ccc(Cl)cc2)CC1` (stereo not given), the growth was 86.7%.

For the compound `CC(Nc1ncnc2ccc(-c3cnc4cnccn34)cc12)c1ccccc1` (stereo not given), the growth is -21% (active).

Consider `Cc1nn(-c2nc3ccccc3[nH]2)c2c1C(c1ccc(OCC(N)=O)cc1)CC(=O)N2` (stereo not given), for which the growth is 108%.

In the case of `N=C(N)c1ccc(-c2ccc(-c3ccccc3)s2)cc1`, the growth is -39.2% (active).

`NC(=O)Nc1cc(-c2cccc(F)c2)sc1C(=O)N[C@H]1CCCNC1`: the growth was -60.5% (active).

For the compound `COc1cc2nc(Cc3ccc(C)cc3)[nH]c(=O)c2cc1OC`, the growth is 98.8%.

Regarding `Nc1nccc(OCCO)n1`, the growth was 107%.

Regarding `COc1cccc(O)c1/C=C(/C)c1ccc2c(OC)cccc2[o+]1`, the growth was 112%.

For the compound `COc1cc(/C=N/Nc2ncnc3c2c(C)nn3-c2ccc(F)cc2)ccc1O`, the growth is 92%.

As for `Fc1cc(F)cc(C(c2c[nH]c3ccccc23)c2c[nH]c3ccccc23)c1`, the growth is 111%.

Turning to `COc1cc(C2CC(c3ccc(C)cc3)=NN2C(C)=O)ccc1Oc1ccnc2cc(Cl)ccc12` (stereo not given), the growth is 78.6%.

`N#Cc1c(Nc2ccc(N3CCOCC3)cc2)nc(SCC(=O)c2ccc(Br)cc2)nc1-c1ccccc1`: the growth was 113%.

`CC(=O)Nc1ccc2c(c1)Cc1c(F)c(F)c(F)c(F)c1-2`: the growth was 82.5%.

In the case of `COc1cccc2c1O/C(=C\c1ccc([N+](=O)[O-])s1)C2=O`, the growth was 14.5%.

`CCN(CC)c1ccc(C(=O)c2ccccc2)cc1`: the growth is 105%.

As to `CCOC(=O)c1c(C)oc2ncnc(N3CCN(C(=S)Nc4ccccc4)CC3)c12`, the growth is 85.2%.

As for `CC(C)NC1CCC(Nc2ccnc3cc(Cl)ccc23)CC1` (stereo not given), the growth is 62.3%.
